This note sets out measurements from PubChem BioAssay.

Activity calls are given as the source filed them.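 The calls were made as follows, unless noted: active = visual image review flags a hit and inhibition of aggregation exceeds 20%; inconclusive = visual hit but inhibition at or below 20%; inactive = no hit on visual image review.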

A short description of test [1]: inhibitors of TNFa-induced NFkB p65 translocation, primary screen, imaging, HUVEC, MLSMR starter and 10KST1 sets (AID 438;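 active = inhibition above 20% together with a positive visual image hit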;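 also: compound added about 3h40 before a 20 min TNFalpha stimulation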;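 as to inhibition: signal is the nuclear over cytoplasmic p65 intensity ratio per well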). Conditions: HUVEC TNFa-induced p65 nuclear translocation; cell count: measured here: nuclei count (cytotoxicity indicator), at 2.08 µM; inhibition: at 2 µM, stronger effect = higher value, 0% TNFa-plus-vehicle, 100% no-TNFa wells.
Test [2] can be described thus: inhibitors of mutant huntingtin aggregation, primary screen, imaging, exon1htt(103Q)mCFP cells, high-content imaging (AID 483).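 Also: compound exposure lasted 3 days before fixation.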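 As to nuclei count: percent of the per-plate median nuclei count of sample wells.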 Conditions: exon1htt(103Q)mCFP cell line, aggregate imaging, at 2 µM; inhibition of aggregation: stronger effect = higher value; nuclei count: measured here: cell count, toxicity.
The nature of test [3]: inhibitors of E-selectin induction by TNFa, primary screen, imaging, HUVEC, immunofluorescence, MLSMR starter and 10KST1 sets (AID 487;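 active = visually confirmed hit in the image check and inhibition above 20%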;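 as to inhibition: signal is fraction of cell area covered by stained E-selectin grains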;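 as to nuclei count: 100% = median nuclei count of all wells on the same plate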). Conditions: HUVEC TNFalpha-induced E-selectin immunofluorescence imaging, at 2 µM; inhibition: stronger effect = higher value; nuclei count: measured here: cell number, toxicity.
Test [4] deals with Voltage-gated potassium channel subunit beta-2 (Rattus norvegicus) (UniProt P62483). Put plainly: KvBeta enzyme negative modulators, primary screen, biochemical, NADPH fluorescence (AID 622;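 active = fluorescence slope higher than the sample average by over 3 SD, cut at about -0.22 in these data, passing the limit was not always enough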;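 also: slope of raw intensity against log time taken from 70 to 1610 s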). Conditions: recombinant KvBeta, 4-cyanobenzaldehyde reduction, at 10 µM, stronger effect = higher value.
For test [5] the target is unchanged. As to the kind of experiment: KvBeta positive modulators, primary screen, biochemical, NADPH fluorescence (AID 623;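 active = NADPH fluorescence slope more negative than the mean of all samples by about 3 SD, 99.7% confidence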;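 also: fluorescence intensity change per second fitted from 20 to 320 s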). Conditions: Recombinant KvBeta, NADPH fluorescence decrease slope, 10 min; at 10 µM; stronger effect = lower value.
Test [6] addresses Alpha-2C adrenergic receptor (Homo sapiens) (UniProt P18825). Put plainly: modulators of alpha2C/GIRK thallium flux, primary screen, cell-based, HEK293 alpha2C/GIRK1/2 (AID 624;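 active = fluorescence slope after compound addition differing from the mean of all screened samples at 99.7% confidence, in either direction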;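 also: slope of fluorescence ratio to pre-addition baseline per second over 15 to 24 s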). Conditions: thallium flux BTC fluorescence, at 10 µM, actives lie on both sides.
Test [7] can be described thus: inhibitors of Sendai virus-induced IRF3 signaling, primary screen, TLR/RLR signaling modifier project, cell-based, Sendai virus stimulus, luciferase, 10K MLSCN set (AID 602276;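 active = inhibition at or above 50% at 10 µM; inactive = inhibition below 50%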;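 also: firefly luciferase from ISG56 promoter only with Renilla not read in this screen; 0% = Sendai virus plus DMSO and 100% = medium plus DMSO without virus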). Conditions: HEK293 RL24 IRF3 luciferase reporter, at 10 µM, stronger effect = higher value.
A short description of test [8]: inhibitors of poly I:C-induced TLR3 signaling, primary screen, cell-based, poly I:C stimulus, luciferase, 10K MLSCN set (AID 602277;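 active = inhibition of the reporter signal at or above 50%; inactive = inhibition below 50%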). Conditions: HEK293-TLR3 RL24 IRF3 luciferase reporter, at 10 µM, stronger effect = higher value. A general note: In a reporter assay the amount or activity of a reporter protein is the signal.

As usually defined, the inhibition is the relative decrease from the control value, in per cent.

Chain of Voltage-gated potassium channel subunit beta-2 (Rattus norvegicus) (P62483 whole entry, looked up): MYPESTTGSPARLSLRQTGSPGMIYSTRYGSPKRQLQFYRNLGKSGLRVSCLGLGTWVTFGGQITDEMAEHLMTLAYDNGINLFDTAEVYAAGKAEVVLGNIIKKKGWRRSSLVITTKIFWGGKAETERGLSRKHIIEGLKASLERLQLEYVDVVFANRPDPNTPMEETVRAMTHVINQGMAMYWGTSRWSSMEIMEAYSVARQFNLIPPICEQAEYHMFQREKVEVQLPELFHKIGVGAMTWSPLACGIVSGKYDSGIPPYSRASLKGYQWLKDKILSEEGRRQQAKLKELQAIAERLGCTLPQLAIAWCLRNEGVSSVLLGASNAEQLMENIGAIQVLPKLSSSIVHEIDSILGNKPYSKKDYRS
Chain of Alpha-2C adrenergic receptor (Homo sapiens) (P18825 whole entry, looked up): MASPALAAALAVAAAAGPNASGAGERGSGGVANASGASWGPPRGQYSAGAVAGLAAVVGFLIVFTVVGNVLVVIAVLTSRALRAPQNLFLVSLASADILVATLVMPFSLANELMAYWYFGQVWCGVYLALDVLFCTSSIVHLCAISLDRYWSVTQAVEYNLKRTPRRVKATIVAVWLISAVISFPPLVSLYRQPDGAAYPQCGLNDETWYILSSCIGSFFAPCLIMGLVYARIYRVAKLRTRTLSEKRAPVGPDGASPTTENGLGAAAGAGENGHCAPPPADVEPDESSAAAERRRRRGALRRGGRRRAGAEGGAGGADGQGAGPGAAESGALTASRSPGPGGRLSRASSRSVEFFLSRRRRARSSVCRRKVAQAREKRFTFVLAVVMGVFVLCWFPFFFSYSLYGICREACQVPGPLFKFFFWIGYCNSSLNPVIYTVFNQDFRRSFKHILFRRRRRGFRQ

`CN1CC(=O)N(CC(=O)NCCc2ccc(F)cc2)c2ccccc2C1=O`: the cell count in test [1] was found to be 214. The inhibition is 21% (inactive) in test [1], -1.2% (inactive) in test [3], 10.8% (inactive) in test [7] and 9.93% (inactive) in test [8]. For the same molecule, the inhibition of aggregation in test [2] was 16.8% (inactive). Further, the figures for the nuclei count in test [2] and in test [3] were 110% and 90.4%, respectively. Besides, in test [4], the fluorescence slope is -0.602 (inactive). Besides, in test [5], the NADPH fluorescence slope is -2.2e-05 (inactive). The slope in test [6] is 0.0102 (inactive).

For the molecule `COc1ccc(CCNC(=O)CSc2nnc(CNc3ccc(Cl)cc3)o2)cc1OC`, the cell count in test [1] turned out to be 241. For the same molecule, the inhibition in test [1] was -3.2% (inactive); in test [3], 10.2% (inactive); in test [7] it was 11.9% (inactive); in test [8] it was 19.4% (inactive). In addition, the inhibition of aggregation in test [2] is 33.1% (active). Moreover, the results for the nuclei count in test [2] and in test [3] were 72.1% and 63.5%, respectively. The fluorescence slope in test [4] is -0.594 (inactive). The NADPH fluorescence slope in test [5] was -1.9e-05 (inactive). Moreover, the slope in test [6] was 0.0062 (inactive).

As for `Cc1ccc(-c2nc3cc(NC(=O)C(C)C)ccc3o2)cc1`, in test [1], the cell count was found to be 290. For the same molecule, the inhibition in test [1] was -6.7% (inactive); in test [3] it was 29.7% (inactive); in test [7], -10.9% (inactive); in test [8], -66.2% (inactive). Moreover, in test [2], the inhibition of aggregation was 14.3% (inactive). Further, the results for the nuclei count in test [2] and in test [3] were 98.3% and 87.7%, respectively. Also, the fluorescence slope in test [4] is -0.319 (inactive). The NADPH fluorescence slope in test [5] is -3e-05 (inactive). Also, the slope in test [6] is 0.0055 (inactive).

Take `COc1ccccc1-c1nc(SCc2ccccn2)n[nH]1`: the cell count in test [1] was determined as 509. In addition, the inhibition in test [1] was 8.9% (inactive); in test [3], 32.9% (inactive); in test [7], -21% (inactive); in test [8], -28.9% (inactive). Further, in test [2], the inhibition of aggregation is 2.6% (inactive). Besides, the nuclei count in test [2] was 99.6%; in test [3], 96.4%. Moreover, in test [4], the fluorescence slope is -0.605 (inactive). The NADPH fluorescence slope in test [5] was -2.8e-05 (inactive). Further, in test [6], the slope is 0.0058 (inactive).

Take `COc1ccccc1NC(=O)NC1(C(=O)N2CCC(O)CC2)CCCCC1`: the cell count in test [1] was 242. The inhibition in test [1] is 3.9% (inactive); in test [3] it was 1.6% (inactive); in test [7] it was -0.183% (inactive); in test [8], 2.89% (inactive). For the same molecule, the inhibition of aggregation in test [2] was 16.6% (inactive). Also, the nuclei count in test [2] amounted to 79.3%; in test [3] it was 94%. Also, in test [4], the fluorescence slope is -0.605 (inactive). Also, in test [5], the NADPH fluorescence slope was 1.9e-06 (inactive). Also, the slope in test [6] was 0.00897 (inactive).

As for `CC(C)COc1ccc(C(=O)OCCN2CCOCC2)cc1`, the cell count in test [1] was found to be 211. The inhibition in test [1] is 2.3% (inactive); in test [3], -18.5% (inactive); in test [7], -17.8% (inactive); in test [8], -15% (inactive). The inhibition of aggregation in test [2] was -8.6% (inactive). Also, the nuclei count in test [2] stood at 108%; in test [3] it was 116%. For the same molecule, the fluorescence slope in test [4] is -0.636 (inactive). Also, in test [5], the NADPH fluorescence slope was 1.1e-05 (inactive). Moreover, in test [6], the slope was 0.00666 (inactive).

Regarding `CNc1ccc(C(O)(C(F)(F)F)C(F)(F)F)cc1C(O)(C(F)(F)F)C(F)(F)F`, the cell count in test [1] was determined as 667. The inhibition in test [1] is 3.3% (inactive); in test [3] it was 3.3% (inactive); in test [7], 12.6% (inactive); in test [8], 18.9% (inactive). For the same molecule, the inhibition of aggregation in test [2] was -7.5% (inactive). Further, the nuclei count in test [2] came to 103%; in test [3] it was 92.8%. In addition, the fluorescence slope in test [4] is -0.616 (inactive). The NADPH fluorescence slope in test [5] is -4.4e-05 (inactive). The slope in test [6] was 0.00297 (inactive).

Turning to `Cc1cc(C(=O)CSc2nc3ccccc3n2CCC#N)c(C)n1Cc1cccs1`, the cell count in test [1] was 440. Moreover, the inhibition is 10.6% (inactive) in test [1], -412% (inactive) in test [3], 20.7% (inactive) in test [7] and -7.47% (inactive) in test [8]. For the same molecule, in test [2], the inhibition of aggregation was -70.3% (inactive). For the same molecule, the nuclei count in test [2] turned out to be 102%; in test [3], 158%. Further, in test [4], the fluorescence slope is -0.32 (inactive). Moreover, the NADPH fluorescence slope in test [5] was -4.6e-05 (inactive). Further, the slope in test [6] was 0.00574 (inactive).

With `CCOc1ccccc1NC(=O)C1CCCN(S(=O)(=O)c2cccc3cccnc23)C1` (centres undefined), the cell count in test [1] turned out to be 717. For the same molecule, the inhibition in test [1] was 0% (inactive); in test [3] it was -55.7% (inactive); in test [7] it was 19.8% (inactive); in test [8] it was 43.4% (inactive). Further, the inhibition of aggregation in test [2] is 14.7% (inactive). Further, the nuclei count worked out at 124% in test [2] and 101% in test [3]. The fluorescence slope in test [4] is -0.55 (inactive). In test [5], the NADPH fluorescence slope was -3.3e-05 (inactive). Moreover, the slope in test [6] is 0.00547 (inactive).

As to `Cc1onc(-c2ccccc2Cl)c1C(=O)Nc1cnn(Cc2ccccc2)c1`, the cell count in test [1] was found to be 545. Also, the inhibition in test [1] was 1.1% (inactive); in test [3], 15.1% (inactive); in test [7] it was 14.3% (inactive); in test [8] it was 32.6% (inactive). The inhibition of aggregation in test [2] was -4% (inactive). The nuclei count in test [2] is 121%; in test [3], 120%. In addition, in test [4], the fluorescence slope was -0.545 (inactive). Besides, in test [5], the NADPH fluorescence slope was 6.7e-06 (inactive). Also, the slope in test [6] is 0.00545 (inactive).

On to `Cc1cc(C)c2nc(C(F)(F)F)nc(NCCCN3CCCC3=O)c2c1`, for which the cell count in test [1] turned out to be 277. Further, the inhibition was 5% (inactive) in test [1], -230% (inactive) in test [3], 16.5% (inactive) in test [7] and 18.3% (inactive) in test [8]. In test [2], the inhibition of aggregation was 21.4% (inactive). The nuclei count in test [2] was found to be 80.7%; in test [3], 97.5%. Besides, the fluorescence slope in test [4] was -0.484 (inactive). In addition, the NADPH fluorescence slope in test [5] is -2.3e-05 (inactive). Besides, the slope in test [6] was 0.00428 (inactive).

On to `COc1ccc(CCN2C(=O)CC(N3CCOCC3)C2=O)cc1` (centres undefined), for which the cell count in test [1] was determined as 665. Moreover, the inhibition in test [1] was -1.8% (inactive); in test [3], -57% (inactive); in test [7], 4.57% (inactive); in test [8], -0.756% (inactive). Further, in test [2], the inhibition of aggregation was -7.6% (inactive). Also, the nuclei count was found to be 100% in test [2] and 102% in test [3]. For the same molecule, the fluorescence slope in test [4] was -0.496 (inactive). For the same molecule, the NADPH fluorescence slope in test [5] is -6.6e-05 (inactive). Besides, the slope in test [6] was 0.00402 (inactive).

Turning to `CCCS(=O)(=O)C(=C1Nc2ccccc2N1)S(=O)(=O)CCC`, in test [1], the cell count worked out at 543. Moreover, the inhibition in test [1] is -7% (inactive); in test [3], 0.5% (inactive); in test [7], 12.1% (inactive); in test [8], 15.8% (inactive). In addition, the inhibition of aggregation in test [2] is -18.7% (inactive). In addition, the nuclei count is 119% in test [2] and 75.9% in test [3]. For the same molecule, in test [4], the fluorescence slope was -0.63 (inactive). In addition, in test [5], the NADPH fluorescence slope was -4.3e-05 (inactive). The slope in test [6] was 0.00495 (inactive).

Consider `CCCCOc1ccccc1NC(=O)c1ccco1`, for which, in test [1], the cell count is 334. The inhibition in test [1] is 11% (inactive); in test [3], -54.6% (inactive); in test [7], 18.5% (inactive); in test [8] it was 18.5% (inactive). Moreover, the inhibition of aggregation in test [2] is -21.3% (inactive). Besides, the results for the nuclei count in test [2] and in test [3] were 91.7% and 122%, respectively. In addition, the fluorescence slope in test [4] was -0.517 (inactive). Further, the NADPH fluorescence slope in test [5] was -4.6e-05 (inactive). Moreover, the slope in test [6] was 0.00466 (inactive).
